ChEMBL document CHEMBL3988442, “University of Dundee, Small-Polar-MMV Screening Library” (2021)
About 13,000 (27%) of roughly 48,000 compounds showed an effect of 50% or more. The list shows a part of the results.

The compounds below were run on Wolbachia pipientis (assay: Anti-Wolbachia Cell-Based Screen). Settings: 5 µM.
Format: functional
Set-up: scale not given: in the data most compounds retested in dose-response had high values

| Structure (SMILES) | Percent Effect |
| --- | --- |
| O=C(NCC1CC1)C1CCC2(CCN(C(=O)c3ccoc3)CC2)O1 (configuration not stated) | 90.09% |
| O=C(O)c1cc2c(nc1O)CC(c1cccc(Cl)c1)CC2=O (configuration not stated) | 8.981% |
| Cc1ncc(-c2ccnc(NCCO)n2)c(C2CCCCC2)n1 | 70.45% |
| CC(=O)Nc1nc(C)c(S(=O)(=O)NCCc2cccnc2)s1 | 82% |
| O=C(O)C(F)(F)F.O=C1COC2(CCN(Cc3ccoc3)CC2)CN1CCn1cccn1 | 2.726% |
| O=C(O)C(F)(F)F.O=S(=O)(C1CC1)N1CCC2(CN(c3ccccn3)C2)C1 | 2.12% |
| Cn1cc(C(=O)CC2CCCN2C(=O)c2cccc3ncccc23)cn1 (configuration not stated) | 103.8% |
| COc1ccc(N2CCC(N3C[C@H](NC(C)=O)[C@@H](C(C)C)C3)CC2)cc1 | 0.1798% |
| Cl.Cl.O=C(CN1CCN(CC(O)C2CC2)CC1)NCc1ccccc1Cl (configuration not stated) | 116.4% |
| CCS(=O)(=O)N1CCN(C(=O)c2ccc(Cn3cc(Br)cn3)cc2)CC1 | -241.9% |
| Cc1cc(CN2CCc3nc(-c4ccncc4)nc(O)c3CC2)c(C)s1 | 125% |
| CC(=O)NC1CCN(C(=O)Nc2cccc(SC(F)F)c2)CC1 | -5.711% |
| O=C(c1cnc(Nc2ccccc2)nc1)N1CCC2(CCNCC2)CC1 | 2.873% |
| O=C(c1coc(-c2ccccc2)n1)N1CCCCC1 | -26.2% |
| O=C(O)C(F)(F)F.O=C(O)C(F)(F)F.c1cnc(N2C[C@H]3CCN(CCN4CCCC4)C[C@H]3C2)cn1 | 87.36% |
| O=C(c1ccsc1)N1CCc2onc(CN3CCOCC3)c2C1 | -3.104% |
| CC(=O)N(CCc1ccccc1)CC(=O)Nc1ccccc1C#N | -7.598% |
| CC1CCN(C(=O)c2cccc3ncccc23)CC1 | -1.834% |
| Clc1ccccc1C1(c2ccnc(-c3ccncc3)n2)CCNCC1 | -9.027% |
| CNC(=O)CN1CC[C@H]2CN(C(=O)c3cccc(C)c3)C[C@H]2C1.O=C(O)C(F)(F)F | 104.9% |
| CCC(NCCn1cc(C)cn1)C(=O)Nc1cc(C)on1 (configuration not stated) | -26.17% |
| CN(C)C(=O)CN1C[C@H]2CCN(Cc3ccccc3)CC[C@H]2S1(=O)=O.O=C(O)C(F)(F)F | -15.21% |
| CC/C=C(/C)C(=O)N1CCN(C2=NCC(C)S2)CC1 (configuration not stated) | -1.897% |
| NC(=O)C1CN(C(=O)c2ccc(F)cc2)CCN1CCc1ccccc1 (configuration not stated) | 127.4% |

| Structure (SMILES) | Percent Effect |
| --- | --- |
| CC(C)CC(C)NCc1cccnc1N1CCN(c2ccccn2)CC1 (configuration not stated) | -4.161% |
| Cn1cccc1C(=O)Nc1cc(F)ccc1OCC1CCCO1 (configuration not stated) | -3.687% |
| CSC(C)CC(=O)N1CCC(n2ccnn2)CC1 (configuration not stated) | 6.562% |
| CC(=O)N1CCOC2(CCN(C(=O)c3cnoc3C)CC2)C1 | 6.241% |
| Cn1ncc2c1CCCC2NCc1cnc(-c2ccccc2)nc1 (configuration not stated) | -0.06204% |
| COc1cccc(-c2n[nH]cc2-c2nc(CC3CCN(C)CC3)no2)c1 | -18.5% |
| Cc1cc(C[C@@H]2COC[C@@H]2NC(=O)CN2CCCN(C)CC2)on1 | -4.417% |
| CC1CCCN(c2ncc(C(=O)NCc3ccc(F)c(Cl)c3)c(N)n2)C1 (configuration not stated) | 73.04% |
| COc1cccc(-c2noc(-c3ccc(N4CC(N)C4)nc3)n2)c1OC | 0.2823% |
| CCC(C)(N)c1nc(=O)c(C(C)C)c(C)[nH]1.Cl (configuration not stated) | -21.29% |
| O=C(NC1CCN(Cn2nc(-c3ccccc3)oc2=O)CC1)C1CC1 | 15.64% |
| CN1CCC/C1=N\S(=O)(=O)c1ccc(NC(=O)c2ccc(Cl)cc2)cc1 | 101.2% |
| CC(Sc1nnc(C2CC2)n1CC(N)=O)c1ccc(F)c(Cl)c1 (configuration not stated) | -2.548% |
| CN(C)C(=O)COc1ccccc1CNC1CCc2ncnn2C1 (configuration not stated) | -0.6489% |
| COC(=O)CCNC(=O)c1c[nH]cc1-c1ccccc1OC | 1.896% |
| O=C(CCc1ccc(C(F)(F)F)cc1)N1CCCS1(=O)=O | -13.79% |
| Cc1ccc(C(N)c2cccs2)cc1 (configuration not stated) | 13.29% |
| O=C(c1cscn1)N1C[C@H]2CCC[C@@]2(COCc2ccccn2)C1 | 128% |
| CN(C(=O)CC1=CCCCC1)C1CCCN(CCc2ccccc2)C1 (configuration not stated) | 7.677% |
| Cc1ccc(C2COCCN2C(=O)c2ccc(N(C)C)cc2)o1 (configuration not stated) | 16.04% |
| Cc1nnc(NC(=O)NCc2ccc(N3CCC(C)CC3)nc2)s1 | 109.6% |
| C[S+]([O-])c1nncn1CCCc1ccc(Cl)cc1 (configuration not stated) | 1.023% |
| CCC(NC(=O)CN(C)Cc1ccc(C)o1)c1ccc(C)cc1 (configuration not stated) | 3.05% |
